# According to PubChem BioAssay AID926 (National Center for Advancing Translational Sciences (NCATS), 2007):
# Where “and” joins values, the source holds several entries; their conditions need not be identical. Equal values may be shown once. About 350 (0.48%) of roughly 73,000 compounds were called active. Another 17% or so got no clear call; they are omitted. The call rests on the fitted dose curve; in most records, active means well fitted activation curve with a large enough effect in the main read-out, with a control signal flat (not every such curve was filed as active); inconclusive means small, poorly fitted or top-dose-only effect, or a change in a side signal; inactive means no such curve, though single readings can be large or run the other way; reference of the percent scale not stated here. The entries come from a sample that favours actives as a whole.
# Columns and labels:
# [1] = qHTS Assay for Agonists of the Thyroid Stimulating Hormone Receptor; conditions: HEK293-CNG-TSHR cells, membrane potential dye, cAMP; measured here: parental cells max response
# Source text: (§1) NIH Chemical Genomics Center [NCGC]
# (§2) NIH Molecular Libraries Screening Centers Network [MLSCN]
# (§3) PI Name: Dr. Marvin Gershengorn, NIH
# (§4) Thyroid Stimulating Hormone Receptor
# (§5) TSH is an alpha/beta heterodimeric glycoprotein hormone secreted from the anterior pituitary gland which belongs to the glycoprotein hormone family. The actions of TSH are mediated by a seven-transmembrane receptor, which upon TSH binding couples preferentially to the G-alpha (s) protein (Gs), resulting in activation of adenylate cyclase and increase in cyclic adenosine 3', 5' monophosphate (cAMP). The TSH receptor (THSR) is mainly expressed in thyroid follicular cells and regulates their growth and function. Recombinant TSH is used to activate TSHR in patients with thyroid cancer receiving thyroid hormone suppression therapy and to screen for residual tumor after surgery, but it is expensive and must be administered intramuscularly. An orally active small molecule TSHR agonist would serve as an invaluable research tool for studying TSHR pharmacology and physiology, and would have multiple advantages in therapeutic settings. However, no selective small molecule agonist of the TSH receptor exists, and no small molecule screen for TSHR agonists has ever been reported.
# (§6) This cell based assay utilized a cyclic nucleotide gated ion channel (CNG) as a biosensor for cAMP induction by potential TSHR agonists.
# (§7) HEK 293 cells stably expressing the TSHR as well as a modified CNG were purchased from BD biosciences. Stimulation of cAMP production causes the CNG to open and subsequent membrane depolarization to occur. A fluorescent membrane potential dye (BD biosciences) was utilized to detect cAMP stimulation in TSHR cells.
# (§8) The cells were maintained in DMEM medium (Invitrogen) containing 10 % FBS (Hyclone), 100 units/ml Penicillin, 100 ug/ml Streptomycin (Invitrogen), and 250 ug/ml Geneticin (Invitrogen) and 1 ug/ml Puromycin (Invitrogen) at 37C in 5% CO2. HEK 293 cells expressing CNG but without TSHR (parental cells) were used in concert to control for compounds signaling through endogenous receptors and targets of HEK 293 cells.
# (§9) NCGC Assay Protocol Summary:
# (§10) High Throughput Screening. Freshly passaged cells (TSHR or parental) were dispensed into 1536-well assay plates at 4 ul/well in DMEM containing phenol red (Invitrogen), 10% FCS (Hyclone), and 100 units/ml Penicillin, 100 ug/ml Streptomycin (Invitrogen) and incubated at 37 C with 5% CO2 for 20 to 36 hrs before the robotic screening. The screen was initiated by addition of 4 ul/well membrane potential dye containing 100 uM RO 20-1724 (Sigma Aldrich), followed by 60 min incubation at room temperature to allow for dye equilibration across the cell membrane. 23 nl/well compound or control was then added to the assay plates, which were incubated for additional 30 min before reading a Envision fluorescence plate reader (Perkin Elmer) in bottom-read mode for fluorescence intensity (emission at 590 nm).
# (§11) Keywords: Thyroid-stimulating hormone TSH, TSHR, TSHR agonist, quantitative high throughput screening, qHTS, HTS, probe identification, CNG, cAMP, cyclic nucleotide gated ion channel PubChem
# [2] = molecular target: Thyrotropin receptor (Homo sapiens) (UniProt P16473); test: as above; conditions: HEK293-CNG-TSHR cells (CNG channel as cAMP sensor), membrane potential dye, cAMP; series mostly up to 57.1 µM
# Source text: as §1, §2, §3, §4, §5, §6, §7, §8, §9, §10, §11
# Potency means the concentration at half of the fitted maximal effect.
# Thyrotropin receptor (Homo sapiens), sequence (P16473 whole entry, looked up): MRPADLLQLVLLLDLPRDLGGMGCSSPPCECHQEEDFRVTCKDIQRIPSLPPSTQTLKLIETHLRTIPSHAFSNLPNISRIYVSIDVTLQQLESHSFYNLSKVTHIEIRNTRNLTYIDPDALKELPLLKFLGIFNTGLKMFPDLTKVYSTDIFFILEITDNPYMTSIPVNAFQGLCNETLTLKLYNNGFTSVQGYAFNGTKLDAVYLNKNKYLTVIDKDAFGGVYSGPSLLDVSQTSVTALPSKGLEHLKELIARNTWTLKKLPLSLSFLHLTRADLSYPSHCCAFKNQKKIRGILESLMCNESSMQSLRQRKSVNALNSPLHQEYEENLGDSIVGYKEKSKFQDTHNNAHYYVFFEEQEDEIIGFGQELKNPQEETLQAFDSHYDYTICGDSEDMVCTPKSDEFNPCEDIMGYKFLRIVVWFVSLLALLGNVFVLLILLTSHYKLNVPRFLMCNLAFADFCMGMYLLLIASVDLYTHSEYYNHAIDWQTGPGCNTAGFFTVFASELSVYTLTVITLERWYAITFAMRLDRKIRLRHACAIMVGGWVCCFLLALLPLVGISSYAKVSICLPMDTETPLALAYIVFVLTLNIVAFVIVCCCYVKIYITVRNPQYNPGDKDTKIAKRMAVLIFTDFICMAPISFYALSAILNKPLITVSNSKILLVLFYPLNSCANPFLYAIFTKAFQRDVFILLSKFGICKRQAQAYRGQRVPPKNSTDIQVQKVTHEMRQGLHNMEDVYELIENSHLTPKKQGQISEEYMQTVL
Compound,activation [1],activation [2],Potency [2]
Cc1ccc2c(c1)sc1ncc(NC(=O)c3ccccc3)c(=O)n12,11.7%,–,inactive
CN(C)CCCCNC(=O)c1ccc(Cc2nc3ccccc3[nH]2)cc1,3.13%,–,inactive
COC(=O)[C@@]1(Cc2ccc(F)cc2)[C@H]2c3cc(C(=O)N4CCCC4)n(C[C@H](O)CO)c3C[C@H]2CN1C(=O)c1ccccc1,12.9%,–,inactive
CO[C@@H]1COC(=O)[C@H](Cc2ccccc2)NC(=O)C/C=C\[C@@H](C)[C@H](OC)COC(=O)[C@@H](C)NC(=O)C/C=C\[C@H]1C,8.45% and -4.16%,-6.09% [at 11.4 µM] (inactive) and -4.32% [at 11.4 µM] (inactive),–
CCNCCCNCCCNCCCNCC,-2.31%,–,inactive
Cc1ccc(C(=O)CS(C)(=O)=O)cc1,1.73%,–,inactive
CN1CCN(Cc2c(O)ccc3c2oc(=O)c2ccccc23)CC1,13.2%,–,inactive
CCC(C)(C)N=C(NC#N)Nc1cccnc1,0.273%,–,inactive
Cc1ccccc1NC(=O)NCc1ccco1,1.97%,–,inactive
C#CCCCCCCCCCCCCCCCC(=O)O,7.8%,–,inactive
CC(C)(C)c1ccc(NC(=O)NCc2ccco2)cc1,3.69%,–,3.98 µM (active)
c1ccc(Nc2n[nH]nc2-c2ccccc2)cc1,-0.853%,–,inactive
C[C@@H]1O[C@@H](O[C@@H]2[C@@H](O)[C@H](OCCc3ccc(O)c(O)c3)O[C@H](CO[C@@H]3O[C@H](CO)[C@@H](O)[C@H](O)[C@H]3O)[C@H]2OC(=O)/C=C/c2ccc(O)c(O)c2)[C@H](O)[C@H](O)[C@H]1O,23.7%,–,inactive
O=C(COC(=O)C12CC3CC(CC(C3)C1)C2)NCc1ccco1,-8.57%,–,0.794 µM (active)
CC(=O)Nc1cc2ccc(OC(C)=O)cc2oc1=O,-10.5%,–,inactive
O=C(O)c1nccnc1C(=O)Nc1ccc(Br)cn1,3.73%,–,inactive
Cn1c(=O)n2n(c1=O)[C@H]1[C@H](O)[C@H]3O[C@H]3C(=O)[C@H]1CC2,0.42%,-7.07% [at 11.4 µM] (inactive),–
CCN(CC)CCCCn1c(-c2ccccc2)nc2c(N3CCOCC3)nc(C)nc21,25%,–,inactive
Cc1c2c(nc3ccccc13)-c1cccc(=O)n1C2,-3.79%,–,inactive
Cc1c(S(=O)(=O)O)ccc(N=Nc2c(O)c(C(=O)O)cc3ccccc23)c1Cl,-23.8%,-9.34% [at 11.4 µM] (inactive),–
CC(=O)OCC1OC(C#Cc2ccccc2Cl)C=CC1OC(C)=O (centres undefined),-0.512%,0.546% [at 11.4 µM] (inactive),–

Compound,activation [1],activation [2],Potency [2]
CC1(C)OC(C(O)(c2ccccc2)c2ccccc2)C(C(O)(c2ccccc2)c2ccccc2)O1 (centres undefined),25.8%,15.4% [at 11.4 µM] (inactive),–
Cc1ccc2nc(CC(=O)c3ccc4ccccc4c3)c(=O)[nH]c2c1,22.3%,4.8% [at 11.4 µM] (inactive),–
C=CCOC(=O)COCCC(C)C,1.07%,–,inactive
O=C(O)c1ccc(Cl)c(S(=O)(=O)Nc2ccccc2Cl)c1,5.29%,–,inactive
CO/N=C\[C@@H](C)[C@H](OCc1ccccc1)C(C)C,-0.643%,16.8% [at 11.4 µM] (inactive),–
COC(=O)C(C)Sc1ccc2nnc(-c3cccc(F)c3)n2n1 (centres undefined),2.29%,–,inactive
CO[C@H]1COC(=O)[C@H](Cc2ccccc2)NC(=O)C/C=C\[C@@H](C)[C@H](OC)COC(=O)C/C=C\[C@@H]1C,25.1%,10.2% [at 11.4 µM] (inactive),–
COc1ccc(/C=C/NC(=O)Cc2ccc(OC)c(OC)c2)cc1,28.5% and 7.24%,10.9% [at 11.4 µM] (inactive) and -1.69% [at 11.4 µM] (inactive),–
COCCCNC(=O)COc1cc(C)c(Cl)c(C)c1,3.68%,–,inactive
Cn1c(=O)[nH]c(=O)c2c1nc(NCCCn1ccnc1)n2Cc1cccc(Br)c1,20.4%,–,20 µM (active)
Cc1cccc(Br)c1,15%,–,inactive
O=C1[C@H]2[C@H]3[C@H](O)[C@H](O)C/C(=N/OCc4ccccc4)[C@H]3CC[C@@H]2C(=O)N1Cc1ccccc1,-2.25%,-22.5% [at 11.4 µM] (inactive),–
CO[C@H]1COC(=O)CCC[C@@H](C)[C@H](OC)COC(=O)[C@@H](C)NC(=O)C/C=C\[C@@H]1C,4.76%,0.571% [at 11.4 µM] (inactive),–
COc1cccc([C@H]2Oc3ccc(OC)cc3/C(=N\OCC[C@@H]3C=C[C@H](OC(C)=O)[C@H](COC(C)=O)O3)[C@@H]2O)c1,1.81%,9.23% [at 11.4 µM] (inactive),–
C=CCOC(=O)C(C(C)=O)C(NC(=O)OC)c1ccccc1 (centres undefined),4.24%,-0.17% [at 11.4 µM] (inactive),–
O=C1C(c2[nH]c3ccccc3c2O)=Nc2ccccc21,-17.9%,–,inactive
CCOc1ccccc1Oc1cn[nH]c1-c1ccc(OC)cc1O,7.48%,–,inactive
Cn1c(=O)n(C)c2cc(CNc3ccc(N4CCOCC4)c(C(=O)O)c3)ccc21,3.63%,–,inactive
C#CCC(C(=O)OC)(C(=O)OC)C(C[N+](=O)[O-])c1ccccc1 (centres undefined),-0.955%,7.7% [at 11.4 µM] (inactive),–
O=C(CN(Cc1ccccc1)C(=O)c1ccc2c(c1)OCCO2)NCc1ccc2c(c1)OCO2,12.9%,–,7.94 µM (active)
CN1CCN(Cc2nc3c(c(=O)n(C)c(=O)n3C)n2Cc2cccc3ccccc23)CC1,2.12%,–,inactive

Compound,activation [1],activation [2],Potency [2]
O=C(CSc1nc2c(cnn2-c2ccc(F)cc2)c(=O)[nH]1)N1CCCCCC1,1.57%,–,inactive
CCCS(=O)(=O)N1CCCC(C(=O)NCc2ccco2)C1 (centres undefined),10.5%,–,inactive
Cc1ccc(S(=O)(=O)N2CCCC2C(=O)NCc2ccco2)cc1 (centres undefined),-0.0422%,–,12.6 µM (active)
COc1cccc(N2CCN(C3CC(=O)N(c4ccc(Cl)cc4)C3=O)CC2)c1 (centres undefined),-14.4%,-19.1% [at 11.4 µM] (inactive),–
COc1ncc2nc(-c3ccc(Cl)cc3)c(=O)n(C)c2n1,6.5%,–,inactive
CC1CCCCN1CCCNC(=O)c1ccc(-n2c(=O)c(=O)[nH]c3ccccc32)cc1 (centres undefined),-4.46%,–,inactive
COc1ccccc1CN1CC2(CCN(S(=O)(=O)c3ccccc3)CC2)C1,7.71%,–,inactive
O=C(Cn1nnc2ccccc2c1=O)Nc1cc(C(F)(F)F)ccc1N1CCOCC1,17.2%,–,inactive
CCc1c(C)sc(NC(=O)OC)c1C(=O)N1CCOCC1,-1.6%,–,inactive
O=C(c1ccccc1)c1ccc2nc(N3CCCCC3)c3nncn3c2c1,3.47%,–,inactive
CCCCNc1nc2c(c(=O)[nH]c(=O)n2C)n1CCOc1ccccc1,0.873%,–,inactive
Cc1ccc2oc(=O)c3cnn(CC(=O)N4CCN(c5ccccn5)CC4)c3c2c1,4.94%,–,inactive
COc1cccc(-c2nnc(N(C)C(=O)c3ccno3)s2)c1,11%,-1% [at 11.4 µM] (inactive),–
Nc1nonc1C(=O)NCCc1ccccc1,-2.18%,–,inactive
O=C1OCCC=C1[C@@H](O)CCc1ccccc1,-4.2%,5.01% [at 11.4 µM] (inactive),–
COc1ccc2oc(=O)c(C(=O)N3CCCc4ccccc43)cc2c1,-9.12%,–,inactive
CCCNC(=O)OC[C@@H]1O[C@H](c2ccccc2)C=C[C@@H]1Oc1ccc(OC)cc1,1.38%,1.94% [at 11.4 µM] (inactive),–
O=C(O)[C@@H](O)Cc1ccccn1,4.67%,-3.52% [at 11.4 µM] (inactive),–
C1CCC2OC2C1 (centres undefined),21.9%,–,inactive
Cc1cc(NS(=O)(=O)c2ccccc2)no1,1.38%,–,inactive
CC1(C)S[C@@H]2[C@@H](NC(=O)[C@@H](N)c3ccccc3)C(=O)N2[C@H]1C(=O)O,-1.13%,–,inactive

Compound,activation [1],activation [2],Potency [2]
O=P(c1cccs1)(c1cccs1)c1cccs1,29%,–,0.631 µM (active)
CO[C@@H]1COC(=O)C/C=C\[C@H](C)[C@@H](NS(=O)(=O)c2ccc(C)cc2)COC(=O)C/C=C\[C@@H]1C,2.07% and 4.9%,-0.576% [at 11.4 µM] (inactive) and -0.527% [at 11.4 µM] (inactive),–
CO[C@H]1COC(=O)[C@@H](C)NC(=O)C/C=C\[C@@H](C)[C@H](OC)COC(=O)C/C=C\[C@@H]1C,2.45%,-73.4% [at 11.4 µM] (inactive),–
CCNC(=S)NCC,-3.45%,–,inactive
CCOC(=O)c1c(NC(=O)CCC(=O)NCc2ccco2)sc2c1CCCC2,12.9%,–,inactive
N[C@H](C(=O)O)c1ccc(C(=O)O)c(O)c1,-2.63%,–,inactive
CN1CCCc2cc(C#N)c(=O)[nH]c21,7.1%,4.78% [at 11.4 µM] (inactive),–
CCOc1ccc(-c2nnn(CC(=O)N3CCN(c4ccc(OC)cc4)CC3)n2)cc1OCC,-8.4%,–,inactive
O=C(CC1Nc2ccccc2NC1=O)Nc1ccccc1 (centres undefined),-1.43%,–,inactive
Cn1cccc1C(=O)N1CCC[C@@]2(CCN(Cc3nccs3)C2)C1,1.41%,–,inactive
CN1CCc2nc(-c3ccccc3)c(-c3ccccc3)cc2C1,0.173%,2% [at 11.4 µM] (inactive),–
CCOC(=O)[C@]1(C(/C=C/c2ccco2)NC(=O)OC)CCCC1=O (some centres undefined),0.322%,14% [at 11.4 µM] (inactive),–
COc1ccc(-c2nnn(Cc3nc(N)nc(N4CCCCC4)n3)n2)cc1,22%,–,31.6 µM (active)
Cc1ccc(C(=O)Nc2nnc(-c3ccncc3)s2)o1,-13.3%,–,inactive
O=C1C[C@@H](O)[C@@H](O)[C@H]2[C@@H]3C(=O)N(Cc4ccc5c(c4)OCO5)C(=O)[C@@H]3CC[C@H]12,0.478% and -2.17%,1.51% [at 11.4 µM] (inactive) and -4.05% [at 11.4 µM] (inactive),–
CC(C)c1ccc2c([Si](C)(C)C)c3c(nc2c1)-c1cccc(=O)n1C3,2.88%,–,inactive
COC(=O)[C@@]1(Cc2ccc(F)cc2)[C@H]2c3cc(C(=O)N(C)C)n(CCc4c[nH]c5ccc(OC)cc45)c3C[C@H]2CN1C(=O)c1ccccc1,3.36%,–,inactive
CCOC(=O)CSc1nnc(-c2ccncc2)o1,-3.39%,–,inactive
O=C(O)CCC(=O)NCc1ccc2[nH]c3c(c2c1)CCCC3,-0.484%,–,inactive
